In the library only some 1.8% were active in any assay of this set; here they are far more common.
PME-1 inh = PME-1 inhibitors via competitive probe labeling, primary screen, biochemical, fluorescence polarization, FP-Rh probe, HTS. recombinant PME-1. inhibition, % at 5.9 µM. Protein phosphatase methylesterase 1 (Homo sapiens), Q9Y570. hit rate 0.53% among 320,000. AID 2130, 2009;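 active means inhibition above the campaign mean of all compounds plus 3 SD, cut at about 26% in these data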;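 further: competitive labeling of PME-1 active site by serine hydrolase directed probe; 0% = PME-1 with DMSO and 100% = wells lacking PME-1 enzyme; inhibitors block probe labeling so polarization falls and inhibition rises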
Target sequence (Q9Y570 whole entry, looked up): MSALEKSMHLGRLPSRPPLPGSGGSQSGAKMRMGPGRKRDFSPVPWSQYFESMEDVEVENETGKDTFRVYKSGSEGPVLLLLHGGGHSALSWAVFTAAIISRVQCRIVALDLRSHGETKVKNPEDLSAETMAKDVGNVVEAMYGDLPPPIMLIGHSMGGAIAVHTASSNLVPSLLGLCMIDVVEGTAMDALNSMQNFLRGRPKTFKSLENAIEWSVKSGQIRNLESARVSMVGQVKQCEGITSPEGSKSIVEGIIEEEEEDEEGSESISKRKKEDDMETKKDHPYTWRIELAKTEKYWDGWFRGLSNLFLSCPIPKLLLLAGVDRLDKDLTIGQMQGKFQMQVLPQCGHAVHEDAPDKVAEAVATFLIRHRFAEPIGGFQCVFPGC
LYPLA2 inh = LYPLA2 inhibitors, primary screen, counter-screen for PME1 inhibitor project, biochemical, fluorescence polarization, FP-Rh probe ABPP | Acyl-protein thioesterase 2 (Homo sapiens), O95372 | recombinant LYPLA2 | inhibition, % at 5.9 µM | hit rate 0.38% among 320,000 | AID 2177, 2009;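 active means inhibition above the screen-wide mean plus 3 SD, limit set per campaign, cut at about 26% in these data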;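 further: 0% = LYPLA2 with DMSO and 100% = wells lacking LYPLA2 enzyme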
Fam108B counter = mouse Fam108B serine hydrolase inhibitors, primary screen, counter-screen for RBBP9 inhibitor project, biochemical, fluorescence polarization; recombinant Fam108B, FP-Rh probe fluorescence polarization; hit rate 0.33% among 300,000; AID 1947, 2009; inhibition, % at 9.51 µM;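 active means inhibition above the screen mean inhibition plus 3 SD, computed separately per campaign, cut at about 18% in these data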;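 further: inhibitors lower polarization as less probe binds the enzyme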
PP5 primary = PP5 phosphatase inhibitors, primary screen, biochemical, fluorescence; Serine/threonine-protein phosphatase 5 (Homo sapiens), P53041; inhibition, % at 6.7 µM; purified PP5c, OMFP substrate fluorescence; hit rate 0.18% among 320,000;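 active means inhibition above the campaign's mean inhibition across all tested compounds plus 3 SD, cut at about 9.5% in these data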;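 further: 0% = DMSO only and 100% = 100 µM cantharidin control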
LYPLA1 inh = LYPLA1 inhibitors, primary screen, counter-screen for PME1 inhibitor project, biochemical, fluorescence polarization, FP-Rh probe ABPP; Acyl-protein thioesterase 1 (Homo sapiens), O75608; recombinant LYPLA1; inhibition, % at 5.9 µM; hit rate 0.16% among 320,000; AID 2174, 2009;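 active means inhibition above the mean of all tested compounds plus 3 SD, set per campaign, cut at about 14% in these data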;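 further: inhibitors block serine hydrolase probe labeling of LYPLA1 so polarization falls; 0% = enzyme with DMSO and 100% = wells lacking LYPLA1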
Target sequence (O75608 whole entry, looked up): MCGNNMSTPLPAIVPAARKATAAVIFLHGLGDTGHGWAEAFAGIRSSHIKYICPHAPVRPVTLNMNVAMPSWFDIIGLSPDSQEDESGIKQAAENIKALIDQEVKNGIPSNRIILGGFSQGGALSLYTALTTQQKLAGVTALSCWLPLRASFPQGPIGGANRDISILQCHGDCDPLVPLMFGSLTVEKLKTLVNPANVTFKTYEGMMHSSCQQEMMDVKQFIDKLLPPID
PP1 inh = PP1-alpha phosphatase inhibitors, primary screen, counter-screen for PP5 inhibitor project, biochemical, fluorescence, OMFP substrate, single point; hit rate 0.9% among 320,000; purified PP1alpha; Serine/threonine-protein phosphatase PP1-alpha catalytic subunit (Homo sapiens), P62136; AID 2235, 2010; inhibition, % at 6.7 µM;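 active means inhibition above the mean inhibition of all tested compounds plus 3 SD, computed separately for each screening campaign, cut at about 15% in these data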
Fam108b inh conf = mouse Fam108b serine hydrolase inhibitors, confirmation, counter-screen for RBBP9 inhibitor project, biochemical, fluorescence polarization, triplicate; shares compounds with Fam108B counter; recombinant Fam108b, FP-Rh probe fluorescence polarization; inhibition, % at 9.51 µM; hit rate 44% among 930;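 active means inhibition above a limit from the primary screen, the mean over all compounds plus 3 SD, cut at about 19% in these data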;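 further: 0% = median of active Fam108b wells and 100% = catalytically dead S170A mutant; inhibitors free the probe so polarization falls as inhibition rises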
Fam108b ABPP HTS = inhibition of mouse Fam108b by HTS hits, late-stage follow-up, biochemical, gel-based ABPP, soluble recombinant form; fluorophosphonate probe; inhibition, % at 20 µM; hit rate 44% among 260; shares compounds with Fam108B counter; in the data active means inhibition above about 40%
The depositor's hits bear a star; · = no result given.

SMILES	PME-1 inh	LYPLA2 inh	Fam108B counter	PP5 primary	LYPLA1 inh	PP1 inh	Fam108b inh conf	others
CCN(CC(=O)Nc1c(F)cccc1F)C(=O)C1CC1C (stereo unspecified)	-2	0	-2	-3	-1	-3	·
COc1ccc(CN2CCN(C(=O)c3c(-c4ccccc4)noc3C)CC2)cc1F	-1	6	·	-1	-2	0	·
COC(=O)CCC(=O)OC1(C)C(=O)C2=CN(CC3CC3)C(c3ccc(OC)cc3)=CC2=C(Br)C1=O (stereo unspecified)	3	4	7	7	0	17*	·
NC(=O)c1ccc(Oc2ccc(Cl)cc2)c([N+](=O)[O-])c1	6	19	-4	0	-1	-3	·
C/C=C(\C)C(=O)NCCN1C2=NC[C@H](C(C)C)N2C[C@@H]1Cc1ccc(OC)cc1	4	-1	21*	1	3	-3	-7
Cc1ccc(C(=O)Nc2ccccn2)cc1S(=O)(=O)N1CCOCC1	-4	-3	-1	-3	-2	-6	·
O=C(Nc1cc(Sc2nc3ccccc3s2)cc([N+](=O)[O-])c1)c1cccc(F)c1F	11	-25	19*	-3	-16	-8	25*
NC(N)=N/N=C/c1ccccc1	-7	-5	-4	0	1	-1	·
CC(C)Oc1ccc(CCC(=O)N/N=C/c2ccc3c(c2)OCO3)cc1	41*	8	25*	2	-1	-2	0
O=C1CCCC(O)=C1N=Nc1ccc(C(=O)O)cc1	-18	1	25*	-2	-1	2	20*
CC(=O)c1ccc2c(c1)C1C=CCC1C(c1ccc(S(=O)(=O)N3CCOCC3)cc1)N2 (stereo unspecified)	3	-3	6	-2	-5	13	·
Oc1ccc(/C=N/Nc2ccnc3cc(Cl)ccc23)cc1O	42*	10	55*	2	-14	7	34*
CCN(c1ccccc1)S(=O)(=O)c1ccc(C(=O)Nc2nnc(COC)o2)cc1	0	1	2	0	0	14	·
COc1cccc(-n2c(SCc3cc(=O)oc4cc(O)c(O)cc34)nc3ccccc3c2=O)c1	20	-9	26*	3	-13	12	46*	Fam108b ABPP HTS=85*
NC(N)=N/N=C/c1ccc(OCc2ccccc2Cl)cc1	2	-6	3	4	-5	17*	·
NC(=O)Nc1ccccc1C(=O)N1CCC(O)(c2ccc(Cl)cc2)CC1	6	-3	43*	1	-3	-1	1
O=C(NCc1ccccc1)c1ccc2c(=O)[nH]c3c(C(=O)NCC4CCCO4)sc(=S)n3c2c1 (stereo unspecified)	11	4	34*	1	7	-2	20*
CCOC(=O)N1CCN(S(=O)(=O)c2ccc(C(=O)NNc3nc4c(C)cccc4s3)cc2)CC1	6	9	6	5	2	5	·
Cc1cc(NC(=O)c2ccc3c(c2)C(=O)N(C2CCCCC2)C3=O)no1	-3	1	-9	1	-1	-3	·
COc1ccc(CN(C)C(=O)Cn2ccc(N)nc2=O)cc1OC	2	1	·	-1	3	-2	·
Cc1cccc(NC(=O)CSc2nc3ccccc3nc2N2CCCC2)c1C	-2	2	3	1	-2	1	·
Cc1cc(NS(=O)(=O)c2ccc(NC(=O)c3ccc([N+](=O)[O-])c(Cl)c3)cc2)no1	3	-1	2	6	-2	-1	·
COc1cc(OC)c2cc(C(=O)N/N=C/c3cccc(OC)c3O)[nH]c2c1	44*	2	22*	-1	-5	8	22*
CC(C)(C)c1nc2scc(-c3ccc(Cl)cc3)c2c(=O)o1	-4	-6	21*	-2	-3	-5	19*
Cc1ccc(S(=O)(=O)/N=C2/NC(=O)/C(=C/c3cc([N+](=O)[O-])ccc3O)S2)cc1	-18	1	18*	1	0	9	21*
SMILES	PME-1 inh	LYPLA2 inh	Fam108B counter	PP5 primary	LYPLA1 inh	PP1 inh	Fam108b inh conf	others
COc1ccc(-n2c3c(cc(C(=O)NNc4ccccc4)c2=O)C(=O)CC(C)(C)C3)cc1	1	0	3	2	-1	1	·
COc1ccccc1NC(=O)Nc1ccc(NC(=O)c2ccccc2O)cc1	0	0	21*	-1	-12	-1	-2
O=C(CCc1ccc(Oc2cc([N+](=O)[O-])cc([N+](=O)[O-])c2)cc1)Nc1cccc(Cl)c1	19	-1	28*	4	-13	11	17
O=C(N1CCCCC1)N1CCN(S(=O)(=O)c2ccccc2)CC1	1	-2	3	-1	0	-1	·
COc1ccc(/C=C/C(=O)N2CCCc3ccccc32)cc1	-13	4	2	-3	1	0	·
CCCCCNC(=O)c1ccc2c(=O)[nH]c3c(C(=O)NCC4CCCO4)sc(=S)n3c2c1 (stereo unspecified)	8	16	21*	2	-1	0	12
Cn1ccnc1C(=O)c1ccccc1Cl	-3	8	52*	3	2	-1	-7
Oc1ccc(/C=N/Nc2ccnc3cc(Cl)ccc23)c(O)c1O	32*	1	30*	4	-7	13	93*
COc1ccc(Cn2c(-c3ccco3)nc3c(c(=O)c4ccccc4n3C)c2=O)cc1	-9	2	-8	3	0	6	·
CCc1cccc(C)c1NC(=O)c1ccccc1	4	2	3	-2	3	-3	·
CCc1cc(C(=O)O)c(NC(=O)/C=C/c2ccc(OC)c(OC)c2)s1	10	6	32*	-1	-3	-2	4
CCCCn1c(=O)nc2n(-c3ccc(OC)cc3)c3ccccc3cc-2c1=O	-2	-8	42*	-1	0	-4	1
c1ccc(Nc2nnc(-c3cccnc3)s2)cc1	-9	-5	-1	-1	-4	2	·
O=C(Nc1ccc(Oc2ccc(NC(=O)Nc3ccccc3Cl)cc2)cc1)Nc1ccccc1Cl	-7	-5	58*	2	-1	-1	59*	Fam108b ABPP HTS=0
O=[N+]([O-])c1cccc(-c2csc(NN=Cc3cccc(O)c3)n2)c1	·	·	·	·	·	·	·	Fam108b ABPP HTS=0
N#C/C(=N\Nc1ccc(S(=O)(=O)N2CCc3ccccc32)cc1)C(N)=S	12	-11	22*	6	-10	4	27*
